Measurements from PubChem BioAssay AID1159580 (chemical genetic matrix, 2015).
Several values for one entry are separate records, joined by “and”; a condition that tells them apart may be missing. Identical values can stand only once. Screen size: about 5,500 compounds; about 2,000 (36%) were called active. Inconclusive results (about 18%) are left out. No stated cut-off is given here; in the data, active means normalized growth mostly below about 0.91 (no sharp cut-off); inconclusive means no clear call, values can overlap the other calls; inactive means mostly above about 0.92. This is one part of the list.

Assay: chemical genetic growth profiling, strain panel (AID 1159580);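 further: tested at 20 µM; growth read once vehicle control cultures reached saturation at 30 °C; 1 = growth at the plate median or of vehicle wells; lower values mean less growth of the strain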
Settings: S. cerevisiae deletion strains, growth OD

Measured: normalized growth

NC1C[C@H]1c1ccccc1 (stereo partly specified)
inactive: locus YAL013W, strain DEP1, hits give low values 1.01 | locus YAL021C, strain ccr4, hits give low values 1 | locus YAL026C, strain drs2, hits give low values 0.985 | locus YAL030W, strain snc1, hits give low values 0.985 | locus YBL061C, strain skt5, hits give low values 0.991 | locus YBR009C, strain hhf1, hits give low values 1 | locus YBR021W, strain FUR4, hits give low values 0.983 | locus YBR023C, strain chs3, hits give low values 0.983 | locus YBR171W, strain sec66, hits give low values 0.978 | locus YBR229C, strain ROT2, hits give low values 1 | locus YBR231C, strain swc5, hits give low values 0.98 | locus YBR279W, strain paf1, hits give low values 0.985 | locus YCL011C, strain gbp2, hits give low values 0.977 | locus YCL016C, strain dcc1, hits give low values 0.981 | locus YCL029C, strain bik1, hits give low values 0.978 | locus YCL069W, strain vba3, hits give low values 0.992 | locus YCR088W, strain abp1, hits give low values 0.992 | locus YDL005C, strain med2, hits give low values 0.953 | locus YDL035C, strain GPR1, hits give low values 1.01 | locus YDL040C, strain nat1, hits give low values 0.976 | locus YDL074C, strain BRE1, hits give low values 0.999 | locus YDL101C, strain DUN1, hits give low values 1 | locus YDL134C, strain PPH21, hits give low values 1.01 | locus YDL185W, strain tfp1, hits give low values 0.985 | locus YDL192W, strain arf1, hits give low values 0.995 | locus YDR001C, strain nth1, hits give low values 0.985 | locus YDR069C, strain doa4, hits give low values 0.98 | locus YDR101C, strain arx1, hits give low values 0.977 | locus YDR137W, strain rgp1, hits give low values 0.986 | locus YDR150W, strain NUM1, hits give low values 1 | locus YDR159W, strain sac3, hits give low values 0.984 | locus YDR162C, strain NBP2, hits give low values 1.01 | locus YDR195W, strain ref2 0.974 | locus YDR297W, strain sur2, hits give low values 1 | locus YDR318W, strain mcm21, hits give low values 0.972 | locus YDR334W, strain swr1, hits give low values 0.993 | locus YDR335W, strain msn5, hits give low values 0.997 | locus YDR388W, hits give low values 0.979 | locus YDR392W, strain spt3, hits give low values 0.991 | locus YDR502C, strain sam2, hits give low values 0.979 | locus YEL003W, strain gim4, hits give low values 0.993 | locus YEL037C, strain rad23, hits give low values 0.989 | locus YEL061C, strain CIN8 (second series), hits give low values 0.977 | locus YEL061C, strain CIN8, hits give low values 1.01 | locus YER015W, strain faa2, hits give low values 0.99 | locus YER016W, strain bim1, hits give low values 1.01 | locus YER110C, hits give low values 0.989 | locus YER111C, strain swi4, hits give low values 0.959 | locus YER155C, strain BEM2 (second series), hits give low values 0.976 | locus YER155C, strain BEM2, hits give low values 0.995 | locus YER167W, strain BCK2, hits give low values 1.01 | locus YFR010W, strain ubp6, hits give low values 1.04 | locus YGL078C, strain dbp3, hits give low values 0.973 | locus YGL086W, strain mad1, hits give low values 0.988 | locus YGL167C, strain pmr1, hits give low values 0.985 | locus YGL173C, strain kem1, hits give low values 0.991 | locus YGL227W, strain vid30, hits give low values 0.979 | locus YGL240W, strain doc1, hits give low values 0.991 | locus YGL248W, strain PDE1, hits give low values 1 | locus YGL253W, strain hxk2, hits give low values 0.985 | locus YGR078C, strain PAC10, hits give low values 0.989 | locus YGR135W, strain pre9, hits give low values 0.974 | locus YGR229C, strain SMI1, hits give low values 0.997 | locus YGR252W, strain gcn5, hits give low values 0.919 | locus YHR013C, strain ard1, hits give low values 0.962 | locus YHR027C, strain rpn1, hits give low values 0.995 | locus YHR030C, strain SLT2, hits give low values 1 and 0.953 | locus YHR079C, strain IRE1 (second series), hits give low values 0.975 | locus YHR079C, strain IRE1, hits give low values 0.983 | locus YHR094C, strain hxt1, hits give low values 0.989 | locus YHR129C, strain ARP1, hits give low values 1.01 | locus YHR142W, strain chs7, hits give low values 0.967 | locus YHR200W, strain rpn10, hits give low values 0.976 | locus YIL066C, strain RNR3, hits give low values 1.01 | locus YIL073C, strain SPO22, hits give low values 1.01 | locus YIL125W, strain kgd1, hits give low values 0.986 | locus YIR030C, strain dcg1, hits give low values 0.988 | locus YJL092W, strain hpr5, hits give low values 0.992 | locus YJL095W, strain BCK1 (second series), hits give low values 1 | locus YJL095W, strain BCK1, hits give low values 1.01 and 0.965 | locus YJL115W, strain asf1, hits give low values 0.976 | locus YJL129C, strain trk1, hits give low values 0.963 | locus YJL134W, strain LCB3, hits give low values 1 | locus YJL154C, strain vps35, hits give low values 0.973 | locus YJL164C, strain tpk1, hits give low values 0.999 | locus YJL166W, strain qcr8, hits give low values 1.01 | locus YJL168C, strain set2, hits give low values 0.983 | locus YJL187C, strain SWE1 (second series), hits give low values 1.01 | locus YJL187C, strain SWE1, hits give low values 0.992 | locus YJR043C, strain POL32, hits give low values 0.995 | locus YJR066W, strain TOR1, hits give low values 0.931
